Laboratory results from PubChem BioAssay.

tested on: Chordin-like protein 2 (CHRDL2); test: compounds binding chordin-like 2 – biochemical, small-molecule microarray, 635 nm fluorescence, primary screen (AID 1126); details: fluorescence 635 nm, higher = more signal;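 note: printed compound slides probed with Chrdl2 protein at 4 µg/mL for 1 h at 4 C; score merges 667 nm emission intensity with signal to noise over three replicate slides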

Compound | composite z-score
CC(C)[Si]1(C(C)C)OCc2cc(C3CC3)nc(-c3ccc(Oc4ccccc4)cc3)c21 | -0.368
O=C1NC(=O)C2C1C=CC(C(O)c1ccco1)N2Nc1ccc(Cl)cc1Cl (stereo not given) | 0.167
Cc1ccc(N2C(=O)c3ccccc3[C@@H](C(=O)NCCCN(C)C)[C@@H]2c2ccc(CO)cc2)nc1 | -0.283
CCCCCCc1nc(Cc2cc(OC)c(OC)c(OC)c2)cc2c1[Si](C(C)C)(C(C)C)OC2 | 0.472
CCOC(=O)C1=C[C@@H](C(C)(C)C)N(S(=O)(=O)c2ccc(C)cc2)[C@H]1c1cccc2ccccc12 | -0.516
COc1cc2c(cc1O)C(c1cccs1)N(Cc1cc3c(cc1Br)OCO3)CC2 (stereo not given) | 0.417
C=CCNC(=O)[C@@H]1[C@H]2C(=O)O[C@H](c3ccccc3)[C@H](c3ccccc3)N2[C@H](c2ccccc2OCCO)[C@@]12C(=O)Nc1ccc(C#CCC(C(=O)OC)C(=O)OC)cc12 | -0.14
C=CCN1C(=O)[C@]2(CCS(=O)(=O)c3ccccc3)N=C(c3ccc(OCCCO)cc3)O[C@@H]2c2ccccc21 | 1
CC(c1ccccc1)C(O)C1C=CC2C(=O)N(C)C(=O)C2N1Nc1ccccc1 (stereo not given) | -0.826
N#Cc1ccc(NN2C(C(O)c3ccc(Br)cc3)C=CC3C(=O)N(c4ccccc4)C(=O)C32)cc1 (stereo not given) | 0.195
COc1ccc([Si](C)(C)[C@@H]2[C@@H](CCO)O[C@]3(C(=O)N(Cc4cccc(NC(=O)[C@H](C)O)c4)c4ccccc43)[C@H]2C)cc1 | -0.083
CCCCC(CC)C(O)C1C=CC2C(=O)N(C)C(=O)C2N1Nc1ccccc1 (stereo not given) | -0.113
COCCOC(=O)N1C(=O)[C@@]2(c3cc(C#CCCO)ccc31)[C@H](c1ccc(OCCO)cc1)N1[C@H](c3ccccc3)[C@H](c3ccccc3)OC(=O)[C@H]1[C@@H]2C(=O)Nc1nc2ccccc2s1 | 0.27
[N-]=[N+]=NCc1ccccc1[C@@H]1OC(c2ccc(OCCCO)cc2)=N[C@]1(CCS(=O)(=O)c1ccccc1)C(=O)O | -1.92
O=C1C[C@]2(c3ccc([N+](=O)[O-])cc3)C(=O)N(C3CC3)c3cc(CO)ccc3[C@H]2N1CC12CC3CC(CC(C3)C1)C2 | -0.201
CCCC[C@@H]1C[C@H]1[C@@H](NC(=O)c1cccs1)c1ccccc1C(F)(F)F | -0.319
O=C(Cc1ccccc1)[C@H]1C2C=CCCC(c3ccccc3)=C2CN1Cc1ccccc1 (stereo not given in full) | 0.23
COC(=O)[C@]1(CCS(=O)(=O)c2ccccc2)N=C(c2ccc(OCCCO)cc2)O[C@@H]1c1ccccc1N=[N+]=[N-] | 0.412
COCCOC(=O)N1C(=O)[C@@]2(c3cc(C#CC4=CCCCC4)ccc31)[C@H](c1ccccc1OCCO)N1[C@H](c3ccccc3)[C@H](c3ccccc3)OC(=O)[C@H]1[C@@H]2C(=O)N1CCN(c2ncccn2)CC1 | 0.374
CN(C)C(=O)[C@@]1(Cc2ccccc2)N=C(c2ccc(OCCCO)cc2)O[C@H]1c1ccccc1 | -0.682
COc1ccc(C#Cc2ccc3c(c2)[C@]2(C(=O)N3)[C@H](C(=O)O)[C@H]3C(=O)O[C@H](c4ccccc4)[C@H](c4ccccc4)N3[C@@H]2c2ccc(O)cc2)cc1 | -0.844
CCCCC[C@H]1OC[C@@]23C=C(Br)[C@@H](CC12)[C@@]1(CO1)C3=O (stereo not given in full) | -0.194
CC1CC/C=C\[C@H]2OC34C=CCN(c5ccc(Cl)cc5)C(=O)[C@H]3N(C(C)CO)C(=O)[C@]4(C)C2C(=O)O1 (stereo not given in full) | -0.482
COc1cc2c(cc1O)C(C1CC1)N(Cc1cccc(OC(F)(F)F)c1)CC2 (stereo not given) | 0.13
COc1cc(C(O)C2C=CC3C(=O)N(C)C(=O)C3N2Nc2ccccc2)cc(OC)c1OC (stereo not given) | -0.0836
[N-]=[N+]=NCc1ccccc1[C@H]1OC(c2ccc(OCCCO)cc2)=N[C@@]1(Cc1ccccc1N=[N+]=[N-])C(=O)NCC(O)CO (stereo not given in full) | -0.603
COC(=O)[C@@]1(Cc2ccc(OC)cc2)[C@H]2c3cc(C(=O)N(C)C)n(Cc4ccc(OC(F)(F)F)cc4)c3C[C@H]2CN1C(=O)c1ccccc1 | -0.899
C=C(/C(=C/C[C@H](OC(C)=O)c1ccc(CO)o1)c1cnc2ccccc2c1)C(C)C | 1.06
Cc1ccc(S[C@]2(C(=O)NCc3ccccc3)CC(=O)N(C3CCCCC3)[C@@H]2c2ccc(CO)cc2I)cc1 | 0.338
COc1ccc([Si](C)(C)[C@@H]2[C@@H](CC(=O)N3Cc4ccccc4C[C@H]3CO)O[C@]3(C(=O)N(Cc4ccc(N5C(=O)c6cccc7cccc5c67)cc4)c4ccccc43)[C@H]2C)cc1 | 1.18
